Results: PubChem BioAssay AID1159580 (chemical genetic matrix, 2015)
In all, about 5,500 compounds went through this assay and about 2,000 (36%) were called active. About 18% were inconclusive and are not listed. Rule as the data show it: active = normalized growth mostly below about 0.91 (no sharp cut-off); inconclusive = no clear call, values can overlap the other calls; inactive = mostly above about 0.92. This is one part of the list.

Assay: chemical genetic growth profiling, strain panel (AID 1159580);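 also: tested at 20 µM; growth read once vehicle control cultures reached saturation at 30 °C; 1 = growth at the plate median or of vehicle wells; lower values mean less growth of the strain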
Settings: S. cerevisiae deletion strains, growth OD
[1] = locus YAL013W, strain DEP1, active compounds read low
[2] = locus YAL040C, strain CLN3, active compounds read low
[3] = locus YCL061C, strain MRC1 (second series), active compounds read low
[4] = locus YDR363W, strain ESC2, active compounds read low
[5] = locus YER002W, strain NOP16, active compounds read low
[6] = locus YMR263W, strain SAP30, active compounds read low
[7] = locus YMR307W, strain GAS1, active compounds read low
[8] = locus YNL153C, strain GIM3, active compounds read low
[9] = locus YNL175C, strain NOP13, active compounds read low
[10] = locus YNL197C, strain WHI3, active compounds read low
[11] = locus YNL224C, strain SQS1, active compounds read low
[12] = locus YNL322C, strain KRE1, active compounds read low
[13] = locus YOR083W, strain WHI5 (second series), active compounds read low
[14] = locus YPL055C, strain LGE1, active compounds read low
[15] = locus YPL241C, strain CIN2, active compounds read low
[16] = locus YDR150W, strain NUM1, active compounds read low
[17] = locus YGR078C, strain PAC10, active compounds read low

Measured: normalized growth

NCC1(CC(=O)O)CCCCC1
inactive: [1] 1 | [2] 0.991 | [3] 1.01 | [4] 0.995 | [5] 1.01 | [6] 0.999 | [7] 0.99 | [8] 1.02 | [9] 1.01 | [10] 1.01 | [11] 1.02 | [12] 0.998 | [13] 0.977 | [14] 0.999

C[N+]1(C)C2CCC1CC(OC(=O)c1c[nH]c3ccccc13)C2 (configuration not stated)
inactive: [1] 1.02 | [2] 1.06 | [3] 0.996 | [4] 1 | [5] 0.974 | [6] 0.997 | [7] 1.01 | [9] 0.973 | [10] 1.01 | [11] 1.02 | [12] 1 | [13] 0.978 | [14] 1 | [15] 1

CN(C)CCCCSC(=N)N
inactive: [1] 1.04 | [2] 0.998 | [3] 1.02 | [16] 1.01 | [4] 1.02 | [5] 0.985 | locus YJR075W, strain HOC1, active compounds read low 1.04 | [7] 1.01 | locus YNL128W, strain TEP1, active compounds read low 0.999 | [9] 0.995 | [10] 0.992 | [11] 1 | [13] 1.01

CSC(=N)N
inactive: [2] 0.992 | [3] 1.01 | [16] 1.01 | [4] 1.02 | [5] 0.984 | [17] 1.01 | [7] 1.01 | [8] 1.01 | [9] 1.01 | [10] 1 | [11] 1 | [13] 1.01 | [15] 1.01

CCSC(=N)N
inactive: locus YAL021C, strain ccr4, active compounds read low 1.03 | locus YAL026C, strain drs2, active compounds read low 1.01 | locus YAL030W, strain snc1, active compounds read low 1.01 | locus YBL061C, strain skt5, active compounds read low 1.02 | locus YBR009C, strain hhf1, active compounds read low 1.01 | locus YBR023C, strain chs3, active compounds read low 1.02 | locus YBR171W, strain sec66, active compounds read low 1.02 | locus YBR231C, strain swc5, active compounds read low 1.01 | locus YBR279W, strain paf1, active compounds read low 1.01 | locus YCL011C, strain gbp2, active compounds read low 1.02 | locus YCL016C, strain dcc1, active compounds read low 1.01 | [3] 1 | locus YCL061C, strain MRC1, active compounds read low 1.01 | locus YCL069W, strain vba3, active compounds read low 1.01 | locus YCR088W, strain abp1, active compounds read low 1.02 | locus YDL005C, strain med2, active compounds read low 1.03 | locus YDL040C, strain nat1, active compounds read low 1.02 | locus YDR001C, strain nth1, active compounds read low 1.01 | locus YDR069C, strain doa4, active compounds read low 1.01 | locus YDR137W, strain rgp1, active compounds read low 1.01 | [16] 1.01 | locus YDR159W, strain sac3, active compounds read low 1.05 | locus YDR195W, strain ref2 1.01 | locus YDR297W, strain sur2, active compounds read low 1.02 | locus YDR334W, strain swr1, active compounds read low 1.01 | locus YDR335W, strain msn5, active compounds read low 1.02 | [4] 1.01 | locus YDR392W, strain spt3, active compounds read low 0.975 | locus YEL003W, strain gim4, active compounds read low 1.01 | locus YEL037C, strain rad23, active compounds read low 1.01 | locus YEL061C, strain CIN8 (second series), active compounds read low 1.01 | [5] 0.999 | locus YER015W, strain faa2, active compounds read low 1.01 | locus YER016W, strain bim1, active compounds read low 1.02 | locus YER111C, strain swi4, active compounds read low 1.02 | locus YER155C, strain BEM2 (second series), active compounds read low 1.05 | locus YFR010W, strain ubp6, active compounds read low 1.01 | locus YGL167C, strain pmr1, active compounds read low 1.03 | locus YGL173C, strain kem1, active compounds read low 1.01 | locus YGL227W, strain vid30, active compounds read low 1.02 | locus YGL240W, strain doc1, active compounds read low 1.02 | locus YGL253W, strain hxk2, active compounds read low 1.02 | [17] 1.02 | locus YGR229C, strain SMI1, active compounds read low 1.04 | locus YHR013C, strain ard1, active compounds read low 1 | locus YHR027C, strain rpn1, active compounds read low 1.02 | locus YHR142W, strain chs7, active compounds read low 1.03 | locus YJL092W, strain hpr5, active compounds read low 1.01 | locus YJL095W, strain BCK1 (second series), active compounds read low 1.01 | locus YJL115W, strain asf1, active compounds read low 1.02 | locus YJL129C, strain trk1, active compounds read low 1.04 | locus YJL154C, strain vps35, active compounds read low 1.01 | locus YJL164C, strain tpk1, active compounds read low 1.01 | locus YJL166W, strain qcr8, active compounds read low 1.02 | locus YJL187C, strain SWE1, active compounds read low 1.01 | locus YKL160W, strain elf1, active compounds read low 1.02 | locus YKR026C, strain gcn3, active compounds read low 1.01 | locus YKR091W, strain srl3, active compounds read low 1.01 | locus YLL001W, strain dnm1, active compounds read low 1.02 | locus YLL026W, active compounds read low 1.01 | locus YLL041C, strain sdh2, active compounds read low 1.02 | locus YLR027C, strain aat2, active compounds read low 1.01 | locus YLR221C, strain rsa3, active compounds read low 1.01 | locus YLR258W, strain gsy2, active compounds read low 1.01 | locus YLR262C, strain YPT6 (second series), active compounds read low 1.02 | locus YLR320W, strain mms22, active compounds read low 1.03 | locus YLR342W, strain FKS1, active compounds read low 1.02 | locus YLR357W, strain rsc2, active compounds read low 1.01 | locus YLR370C, strain arc18, active compounds read low 1.02 | locus YLR384C, strain iki3, active compounds read low 1.02 | locus YML120C, strain ndi1, active compounds read low 1.01 | locus YMR058W, strain fet3, active compounds read low 1.02 | locus YMR125W, strain sto1, active compounds read low 1.01 | locus YMR129W, active compounds read low 1.02 | locus YMR205C, strain PFK2, active compounds read low 0.998 | locus YMR231W, strain pep5, active compounds read low 1.01 | [6] 1.01 | [7] 1.03 | locus YNL071W, strain lat1, active compounds read low 1.02 | [8] 1.03 | [9] 0.988 | [10] 0.992 | locus YNL209W, strain ssb2, active compounds read low 1.01 | [11] 1.01 | locus YNL248C, strain rpa49, active compounds read low 1.02 | locus YNL322C, strain KRE1 (second series), active compounds read low 1.02 | [12] 1.01 | locus YNR049C, strain mso1, active compounds read low 1.01 | locus YOR001W, strain rrp6, active compounds read low 1.02 | locus YOR070C, strain gyp1, active compounds read low 1.01 | locus YOR080W, strain dia2, active compounds read low 1.03 | [13] 0.995 | locus YOR083W, strain WHI5, active compounds read low 1.03 | locus YOR106W, strain vam3, active compounds read low 1.04 | locus YOR265W, strain rbl2, active compounds read low 1.01 | locus YOR270C, strain vph1, active compounds read low 1.07 | locus YOR290C, strain snf2, active compounds read low 0.96 | locus YPL051W, strain arl3, active compounds read low 1.02 | locus YPL078C, strain atp4, active compounds read low 1.02 | locus YPL106C, strain sse1, active compounds read low 1.04 | locus YPL240C, strain hsp82, active compounds read low 1.02
active: [2] 1.12 [resistant] | [14] 1.17 [resistant]
